The structures appear in SMILES notation. The campaign covered roughly 310,000 compounds. About 14,000 (4.5%) showed an effect of 50% or more. Effects have a minus sign here. The full list was thinned out, with strong results kept by preference.
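Further: peak tail current of the secondary pulse compared with the same well before compound.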

Chain of human ether-à-go-go-related gene (hERG) potassium channel (Q12809 whole entry, looked up): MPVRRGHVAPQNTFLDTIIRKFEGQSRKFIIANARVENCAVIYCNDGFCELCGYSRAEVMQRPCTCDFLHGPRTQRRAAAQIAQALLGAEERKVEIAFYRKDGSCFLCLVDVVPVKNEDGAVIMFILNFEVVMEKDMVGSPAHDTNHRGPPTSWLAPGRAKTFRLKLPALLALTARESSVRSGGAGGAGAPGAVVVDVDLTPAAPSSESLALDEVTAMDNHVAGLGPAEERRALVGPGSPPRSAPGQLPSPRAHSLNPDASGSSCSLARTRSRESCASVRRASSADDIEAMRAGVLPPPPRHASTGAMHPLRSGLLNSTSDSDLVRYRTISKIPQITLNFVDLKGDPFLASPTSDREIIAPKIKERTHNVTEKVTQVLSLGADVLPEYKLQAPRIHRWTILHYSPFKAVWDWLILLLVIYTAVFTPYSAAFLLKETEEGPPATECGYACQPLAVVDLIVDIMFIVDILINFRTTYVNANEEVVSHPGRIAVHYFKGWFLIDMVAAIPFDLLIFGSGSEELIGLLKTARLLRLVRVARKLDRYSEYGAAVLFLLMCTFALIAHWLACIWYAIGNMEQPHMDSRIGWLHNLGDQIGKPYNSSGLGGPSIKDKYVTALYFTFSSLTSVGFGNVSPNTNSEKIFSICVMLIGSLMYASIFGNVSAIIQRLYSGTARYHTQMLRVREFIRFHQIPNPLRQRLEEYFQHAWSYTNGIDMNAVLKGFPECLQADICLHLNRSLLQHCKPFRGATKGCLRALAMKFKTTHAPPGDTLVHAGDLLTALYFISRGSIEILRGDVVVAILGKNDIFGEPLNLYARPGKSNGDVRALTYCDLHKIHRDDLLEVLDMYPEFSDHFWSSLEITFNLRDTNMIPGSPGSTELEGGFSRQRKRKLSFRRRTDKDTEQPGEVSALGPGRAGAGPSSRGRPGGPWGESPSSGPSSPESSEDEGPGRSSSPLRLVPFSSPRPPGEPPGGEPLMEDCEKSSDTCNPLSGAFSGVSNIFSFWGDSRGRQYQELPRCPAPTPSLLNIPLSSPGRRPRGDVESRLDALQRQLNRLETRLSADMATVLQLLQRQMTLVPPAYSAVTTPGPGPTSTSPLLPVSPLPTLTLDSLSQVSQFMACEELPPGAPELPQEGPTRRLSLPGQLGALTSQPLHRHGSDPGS

The assay addresses human ether-à-go-go-related gene (hERG) potassium channel (human, UniProt Q12809). The experiment in a line: primary screen, population patch clamp on CHO cells stably expressing hERG; higher = less effect of the substance.
On to `O=C(/C=C/c1ccccc1)NCC1(c2ccccc2)CCOCC1`, for which the “hERG current change (%, negative = inhibition) at 10uM” value was -9.11%. The result for `COc1ccc(S(N)(=O)=O)cc1C(=O)OCCCOC(=O)c1cc(S(N)(=O)=O)ccc1OC` reads 4.29%; that for `O=S(=O)(c1ccc(SCc2ccccc2)nc1)N1CCCCC1`, 4.03%; that for `OCCC1CN(Cc2cccnc2)CCN1CCc1ccccc1` (stereo not drawn), -34.8%. `N#Cc1c(-c2ccccc2)cc(-c2ccccc2)nc1SCCC(=O)O`: the “hERG current change (%, negative = inhibition) at 10uM” value is 18.4%. As for `COC(=O)CCNC(=O)CCc1ccc(S(=O)(=O)N2CCCCCC2)cc1`, the figure is -12.1%; as for `COc1cc(OC)c(OC)cc1CNCCNC(=O)c1nonc1N.Cl`, -0.502%; as for `COc1cc(C(=O)NCCCNc2ccc([N+](=O)[O-])cc2)cc(OC)c1OC`, -57.6%. The result for `Cc1ccc(NC(=O)C2CCC(=O)N2C(=O)OCc2ccccc2)cc1` (stereo not drawn) reads -23.5%. The result for `COCCC(=O)N1CCC(Oc2ccc(C(=O)NCCSC)cc2)CC1` reads 13.6%; that for `CC(C)N(C(=O)COC(=O)c1ccc(O)cc1)C(C)C`, -1.54%.

In the case of `COc1ccccc1NC(=O)C1CCN(C(=O)C2CC(=O)N(c3ccc(C)cc3)C2)CC1` (stereo not drawn), the “hERG current change (%, negative = inhibition) at 10uM” value is -9.15%. With `CO/N=C/c1cccn1-c1nccc(N(C)C)c1C#N`, the “hERG current change (%, negative = inhibition) at 10uM” value is recorded as -2.01%.

On to `COc1ccc(CNC(=O)C(C)N2CCN(c3ccc(C(C)=O)cc3)CC2)cc1` (stereo not drawn), for which the “hERG current change (%, negative = inhibition) at 10uM” value is recorded as -55.1%. The result for `Cc1ccc2[nH]c3c(N4CCN(Cc5ccccc5)CC4)ncnc3c2c1` reads -72.3%. The result for `Cc1cc(OCC(=O)Nc2ccncc2)cc(C)c1Cl` reads 6.51%; that for `O=C(c1ccc2c(c1)OCO2)C1CCCN(Cc2cccn2-c2cccnc2)C1` (stereo not drawn), -58.3%; that for `COc1ccc(C(=O)C2CCCN(C(=O)c3cccs3)C2)cc1F` (stereo not drawn), -8.95%. The result for `COc1ccc(/C=C/C(=O)N2CCN(C)CC2)cc1OC` reads 6.7%; that for `CC(C)(C)NC(=O)C(c1cccs1)N(C(=O)c1csnn1)c1cccc(F)c1` (stereo not drawn), -7.68%.

For the compound `COc1ccc(C2NC(c3ccc(OC)cc3)C([N+](=O)[O-])C(C)(C)C2[N+](=O)[O-])cc1` (stereo not drawn), the “hERG current change (%, negative = inhibition) at 10uM” value is recorded as 41.2%. `O=C(NCC1CCN(Cc2ccc(F)cc2)CC1)Nc1cc(F)ccc1F`: the “hERG current change (%, negative = inhibition) at 10uM” value is recorded as -65.1%. The result for `COc1ccc2oc(C(=O)OCC(=O)NCC3CCCO3)c(C)c2c1` (stereo not drawn) reads 2.35%; that for `CC(C)(C)n1cnc2cc(NC(=O)c3ccc(Cl)cc3)ccc21`, -59.1%; that for `C[N+]1(CC(O)COCC2COc3ccccc3O2)CCOCC1.[I-]` (stereo not drawn), 18.3%.

Consider `CN(CC(=O)Nc1ccc(C#N)cc1)Cc1ccc(Cl)cc1Cl`, for which the “hERG current change (%, negative = inhibition) at 10uM” value is -66.8%. As for `COc1ccc(CCN(C(=O)c2snc(C(N)=O)c2N)C(C)C(=O)NC2CCCCC2)cc1OC` (stereo not drawn), the figure is -13.9%; as for `Cn1c(NC(=O)C[n+]2cc(-c3ccc(Cl)cc3)n3c2CCC3)cc(=O)n(C)c1=O.[Cl-]`, 11.3%. For the compound `CCN(CC)CCCNC(=O)CSc1nc2c(c(C(F)(F)F)n1)CCc1ccccc1-2`, the “hERG current change (%, negative = inhibition) at 10uM” value is -52.2%.

In the case of `O=C(CSCC(=O)N1CCCc2ccccc21)Nc1nc(-c2ccccc2)cs1`, the “hERG current change (%, negative = inhibition) at 10uM” value was 12.4%.

`COc1cccc(/C=C/C2=CC(C)(C)NC(=S)N2)c1`: the “hERG current change (%, negative = inhibition) at 10uM” value came out at 16%. The result for `Cc1ccc(C(=O)C2=C(O)C(=O)N(Cc3cccnc3)C2c2cccc([N+](=O)[O-])c2)o1` (stereo not drawn) reads -9.76%; that for `CC(Sc1ccccc1)C(=O)Nc1ccc(N2CCOCC2)cc1` (stereo not drawn), -7.09%; that for `COc1ccc(CC(C)N2CCN(Cc3ccccc3)CC2)c(OC)c1` (stereo not drawn), -75.3%. With `CC(C)(C)C(=O)C[n+]1cccc(C(N)=O)c1.[Br-]`, the “hERG current change (%, negative = inhibition) at 10uM” value was found to be 21%. As for `COc1ccc(CNC(=O)C(C)N2CCN(S(=O)(=O)c3ccccc3F)CC2)cc1` (stereo not drawn), the figure is -15.9%; as for `CCOC(=O)c1c(C)[nH]c(C)c1C(=O)C(Cc1ccccc1)N(C)C.Cl` (stereo not drawn), 4.71%.

Turning to `O=C(Nc1cc(S(=O)(=O)N2CCOCC2)ccc1N1CCCCC1)c1ccc(Cl)cc1`, the “hERG current change (%, negative = inhibition) at 10uM” value is -1.07%. As for `Cc1c(Cl)ccc2c1NC(=O)C21NC(CCC(N)=O)[C@H]2C(=O)N(c3ccc(Cl)cc3)C(=O)[C@H]21` (stereo partly drawn), the figure is 7.5%. In the case of `O=C(Nc1ccccc1N1CCN(c2ccccc2)CC1)c1ccccc1`, the “hERG current change (%, negative = inhibition) at 10uM” value is on record as 8.61%. The result for `O=C(O)c1ccc(N(c2ccccc2)c2ccccc2)cc1` reads 2.69%. With `COc1ccc(CN(C2CCCC2)S(=O)(=O)c2ccc(-n3cnnn3)cc2)cc1`, the “hERG current change (%, negative = inhibition) at 10uM” value was -43.8%. For the compound `OC1(c2ccc(F)cc2)CSC(=Nc2cccnc2)N1Cc1ccco1` (stereo not drawn), the “hERG current change (%, negative = inhibition) at 10uM” value is reported as -14.2%. As for `CN(C)c1ccc(-c2nnc(-c3cccnc3)o2)cc1`, the figure is 7.04%; as for `O=C(O)Cn1c2c(c3ccccc31)CCCC2`, 7.39%.

Take `COc1ccccc1C(CNC(=O)c1ccco1)N1CCCC1` (stereo not drawn): the “hERG current change (%, negative = inhibition) at 10uM” value was 1.23%. The result for `COc1cccc(CN(C(=O)COc2ccccc2[N+](=O)[O-])C2CCS(=O)(=O)C2)c1` (stereo not drawn) reads -42%. The result for `Cc1cccc(-c2ncc(CN3CCCC(CO)(Cc4cccc(Cl)c4)C3)cn2)c1` (stereo not drawn) reads -20.6%; that for `CCCCOc1ccc(C(O)(CC)CCN2CCOCC2)cc1` (stereo not drawn), -13.4%. As for `COc1cc(CNCCO)cc(Cl)c1OCc1ccc(Cl)cc1Cl.Cl`, the figure is -7.34%; as for `COCCCNC(=O)c1ccccc1NS(C)(=O)=O`, 4.15%; as for `CC1=NNC(=O)/C1=C\c1cn(-c2ccccc2)nc1-c1ccc(Cl)cc1`, 3.69%. For the compound `O=C(NN1C(=O)/C(=C/C=C/c2ccco2)SC1=S)c1ccncc1`, the “hERG current change (%, negative = inhibition) at 10uM” value amounted to 15.3%. For the compound `Cc1[nH]nc(N2CCCCC2)c1[N+](=O)[O-]`, the “hERG current change (%, negative = inhibition) at 10uM” value is reported as -6.37%. Take `CCc1ccc2oc(C(=O)NCC(c3ccc(OC)cc3)N3CCCCC3)c(C)c2c1` (stereo not drawn): the “hERG current change (%, negative = inhibition) at 10uM” value is reported as -3.57%. The result for `Fc1cccc(Cl)c1Cn1nnc(-c2ccc3c(c2)OCO3)n1` reads -1.37%; that for `CCOC(=O)CSc1nnc(NC(=O)c2cc([N+](=O)[O-])cc([N+](=O)[O-])c2)s1`, -8.83%.

The record behind these values is article PMC4336329 (PLoS ONE, 2015).
